Screens as filed in PubChem.
BoNT A protease: blocks Botulinum neurotoxin A light chain protease. 360,000 compounds, 0.17% hits. multiplex microsphere protease substrate cleavage, flow cytometry. inhibition, % at 10 µM
3CLpro inhibitor: SARS-CoV 3CLpro protease inhibition | P0C6X7 | recombinant SARS-CoV 3CLpro, quenched FRET peptide cleavage | inhibition, % at 6 µM | 290,000 compounds, 0.14% hits; in the data active = inhibition above about 12%
Anthrax LF prot: blocks Bacillus anthracis lethal factor protease; P15917; multiplex microsphere protease cleavage assay, LF; inhibition, % at 10 µM; 360,000 compounds, 0.12% hits
Target sequence (P15917 whole entry, looked up): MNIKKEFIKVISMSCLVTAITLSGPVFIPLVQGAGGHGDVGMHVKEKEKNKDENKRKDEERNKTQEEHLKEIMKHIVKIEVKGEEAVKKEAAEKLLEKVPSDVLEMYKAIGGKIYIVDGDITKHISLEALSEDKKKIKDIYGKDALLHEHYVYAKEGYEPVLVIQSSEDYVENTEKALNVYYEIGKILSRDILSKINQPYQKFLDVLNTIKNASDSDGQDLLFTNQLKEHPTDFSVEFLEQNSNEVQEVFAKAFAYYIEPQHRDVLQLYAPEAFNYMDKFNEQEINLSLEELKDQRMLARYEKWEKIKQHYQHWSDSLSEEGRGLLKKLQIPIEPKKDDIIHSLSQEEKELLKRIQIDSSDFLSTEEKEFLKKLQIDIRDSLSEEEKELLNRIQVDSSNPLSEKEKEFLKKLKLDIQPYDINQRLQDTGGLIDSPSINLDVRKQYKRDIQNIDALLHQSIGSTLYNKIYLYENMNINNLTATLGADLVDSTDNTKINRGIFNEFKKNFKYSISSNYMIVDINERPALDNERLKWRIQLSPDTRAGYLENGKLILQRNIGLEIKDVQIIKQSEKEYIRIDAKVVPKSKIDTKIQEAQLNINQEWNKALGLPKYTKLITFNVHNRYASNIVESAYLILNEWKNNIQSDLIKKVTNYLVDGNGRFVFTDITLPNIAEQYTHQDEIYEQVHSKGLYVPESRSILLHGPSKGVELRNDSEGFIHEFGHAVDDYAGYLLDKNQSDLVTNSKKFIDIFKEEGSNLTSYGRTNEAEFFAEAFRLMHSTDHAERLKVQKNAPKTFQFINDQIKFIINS
CCHFV vOTU inh: blocks the CCHF virus ovarian tumor domain protease | CCHFV vOTU protease, Pep-AMC fluorescence | inhibition, % at 11.5 µM | 370,000 compounds, 0.55% hits; in the data active = inhibition above about 30%
BoNT F protease: BoNT F light chain protease inhibition | Multiplex microsphere protease cleavage assay, flow cytometry | inhibition, % at 10 µM | 360,000 compounds, 0.22% hits; in the data active = inhibition above about 35%, passing the limit was not always enough; inconclusive = no clear call, values can overlap the other calls
Autofluor counter: compound fluorescence in toxin protease inhibitor counterscreen. compound autofluorescence counterscreen, microsphere flow cytometry; stronger effect = higher value. fluorescence intensity (no concentration beside the values). 360,000 compounds, 3.1% hits. AID 624483; in the data active = fluorescence intensity above about 16000; inconclusive = no clear call, values can overlap the other calls
Of the large screens only hits and unclear results are named; the others gave an inactive call. Rows were chosen to be rich in hits. Some 3.9% of all compounds tested hit in one or more screens of this group. Cut-off read from the data, not from the text of the source, unless noted: active = inhibition above about 30%; inconclusive = no clear call, values can overlap the other calls; inactive = below that.

COc1cc(OC)cc(C(=O)N2CCN(Cc3cccc(F)c3)CC2)c1	BoNT A protease inconclusive, BoNT F protease inconclusive, Autofluor counter inconclusive
COC(=O)C1=C(C)N(C)C(=NCc2ccccc2C(F)(F)F)NC1c1ccc(Cl)cc1 (stereo unspecified)	none (no result: BoNT A protease, 3CLpro inhibitor, Anthrax LF prot, BoNT F protease, Autofluor counter)
COCCNC(=O)c1ccccc1-c1ccccc1C(=O)O	none
Cc1nc(NC(=O)/C=C/c2ccccc2)sc1C(=O)Nc1ccc(Cl)cc1	Autofluor counter 23690
CCOC(=O)c1c(NC(=O)CSc2nncs2)sc(C)c1C	none
CCn1nc(C)c(/C=C/C(=O)Nc2ccc(C)cc2C)c1C	BoNT F protease 39
c1ccc(CCCN2CCN(CCOC(c3ccccc3)c3ccccc3)CC2)cc1	none (no result: 3CLpro inhibitor)
CCOC(=O)c1cnc(-n2nc(C)cc2C)nc1Nc1cccc(C(=O)O)c1	Autofluor counter 21795
CC(C)C(=O)N1CC[C@H]2[C@H](CCCN2Cc2ccc(F)cc2)C1	none (no result: BoNT A protease, 3CLpro inhibitor, Anthrax LF prot, BoNT F protease, Autofluor counter)
O=C(CN1C(=O)NC2(CCc3ccccc32)C1=O)Nc1ccc(N2CCOCC2)cc1 (stereo unspecified)	Autofluor counter 16378
Cc1nc2ccccc2c2nc(NC(=O)Cc3ccccc3)nn12	BoNT A protease inconclusive, Autofluor counter 17263
CCOC(=O)[C@]12CCCC=C1N(Cc1ccc(OC)cc1)C(=O)[C@@H]2CC(=O)NCc1cccc(C(F)(F)F)c1	none (no result: BoNT A protease, 3CLpro inhibitor, Anthrax LF prot, BoNT F protease, Autofluor counter)
O=C(CN1CCN(c2nc(-c3ccc(F)cc3)cs2)CC1)Nc1ccc2c(c1)OCO2	Autofluor counter 16899
CC(C)(C)c1cnnn1-c1ccc(NC(=O)c2ccc(Br)o2)cc1	Autofluor counter 20983
O=C(Cn1nc(-c2ccccc2)ccc1=O)NCCN1CCN(Cc2ccccc2)CC1	none
CCOC(=O)N1CCN(C(=O)C[C@H]2C[C@@]3(C(=O)OC)C(=C[C@H](COCc4ccccc4)O[C@@H]3C)N(Cc3ccco3)C2=O)CC1	none (no result: BoNT A protease, 3CLpro inhibitor, Anthrax LF prot, BoNT F protease, Autofluor counter)
CCN(CC)CCCN1C(=O)C(O)=C(C(=O)c2cc3cccc(OC)c3o2)C1c1ccncc1 (stereo unspecified)	BoNT A protease inconclusive, Autofluor counter 21784
c1ccc(CCSc2nnc(-c3cccnc3)n2Cc2ccccc2)cc1	none (no result: BoNT A protease, 3CLpro inhibitor, Anthrax LF prot, BoNT F protease, Autofluor counter)
CCOC(=O)c1nn(-c2ccccc2)c(=O)c2c(N)scc12	CCHFV vOTU inh 37
COc1ccc2nc(NC(=O)c3cc(C)oc3C)sc2c1	Autofluor counter inconclusive
O=C(CCl)NCc1c(Cl)cccc1-n1cccc1	Autofluor counter 22575
COc1ccc(C2C3=C(CC(C)(C)CC3=O)Oc3ncn(Cc4ccco4)c(=N)c32)cc1 (stereo unspecified)	BoNT F protease 36
CC1=C(C(=O)Nc2cccnc2)C(c2ccncc2)n2nnnc2N1 (stereo unspecified)	BoNT A protease inconclusive, Autofluor counter 19936
COc1ccc2c(=O)cc(-c3ccccc3F)oc2c1	BoNT F protease 46
O=C(CCN1C(=O)/C(=C/c2ccco2)SC1=S)Nc1ccc(O)cc1C(=O)O	none
COC(=O)c1nn(-c2ccc(OC)cc2)c(=O)cc1Oc1ccccc1	Autofluor counter 21753
O=C(NCCCN1CCN(c2ccc(F)cc2)CC1)Nc1ccccc1	none (no result: BoNT A protease, 3CLpro inhibitor, Anthrax LF prot, BoNT F protease, Autofluor counter)
O=C(NCC1CCN(C(=O)C(=O)c2cc3ccccc3o2)CC1)c1ccc2c(c1)OCCCO2	none (no result: BoNT A protease, 3CLpro inhibitor, Anthrax LF prot, BoNT F protease, Autofluor counter)
COc1ccc(C(=O)Nc2cccc3cccnc23)cc1OC	Autofluor counter 23720
CN(C(=O)CSc1nc(-c2ccccc2)cn1N)C(c1ccccc1)c1ccccc1	Autofluor counter 24699
CCCCOC(=O)C1=C(C)Nc2ncnn2C1c1cccc(OC)c1OC (stereo unspecified)	Autofluor counter inconclusive
O=C(NCCNC(=O)C(F)(F)F)c1ccncc1	Anthrax LF prot inconclusive, Autofluor counter inconclusive (no result: 3CLpro inhibitor)
O=[N+]([O-])c1ccccc1/C=C/C=Nn1c(-c2ccc(F)cc2)n[nH]c1=S	none (no result: BoNT A protease, 3CLpro inhibitor, Anthrax LF prot, BoNT F protease, Autofluor counter)
O=C(Nc1ccccc1F)C1CCN(C(=O)NCc2ccccc2)CC1	none
Cc1ccc(NC(=O)c2ccc(NCCCN3CCOCC3)c([N+](=O)[O-])c2)cc1Cl	none
COC(=O)[C@H](Cc1ccccc1)NC(=O)NCc1cccs1	Autofluor counter 19692
COc1nc(OC)nc(N2CCC(C(=O)N(C)Cc3ccco3)CC2)n1	none (no result: BoNT A protease, 3CLpro inhibitor, Anthrax LF prot, BoNT F protease, Autofluor counter)
COCCCNC(=S)NNC(=S)Nc1ccc(F)cc1F	BoNT A protease inconclusive, Autofluor counter 21111
CCOc1cc(C2C(C#N)=C(N)SC(N)=C2C#N)ccc1OCCN1CCOCC1	none
